Beta apoptosis: beta cell apoptosis inhibition; INS-1E cytokine-induced death, ATP luminescence, 48 h; percent of positive-control rescue, neutral wells zero; protection from apoptosis, % (concentration not given with the values); hit rate 0.8% among 300,000;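 active = Every replicate reaches about 75%, or at least half do and their mean reaches it too, limit read from the data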;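 note: 0% = cytokine-treated negative control wells and 100% = positive control rescue; higher means more ATP so stronger rescue from cytokine killing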
Jurkat NFkB inh: inhibitors of the PMA/ionomycin-induced NF-kB reporter in Jurkat cells. PMA/ionomycin-induced NF-kB luciferase reporter, luminescence. inhibition, % at 4 µM. hit rate 0.53% among 330,000. AID 435003; in the data active = inhibition above about 50%
Mdm2 MdmX PPI: disrupts the human Mdm2-MdmX interaction. inhibition, % at 8 µM. hit rate 3% among 330,000. O15151+Q00987. SaOS-2 split-luciferase Mdm2/MdmX complementation, luminescence;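 active = inhibition of at least 50% at 8 µM in the primary screen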
Gli-Sufu antag: Gli-Sufu pathway antagonism; Sufu-KO-LIGHT fibroblasts, Gli luciferase reporter luminescence; inhibition, % at 5 µM; hit rate 0.74% among 340,000; AID 588413;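 active = inhibition above about 55%, limit read from the data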;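 note: 0% = DMSO-treated cells and 100% = wells with medium but no cells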
CSC inhib: blocks cancer stem cells | hit rate 1.1% among 300,000 | cancer stem cell-like cells viability, luminescence | inhibition, % at 7.5 µM; in the data active = inhibition above about 75%; tested in HMLE shEcad cells
697 NFkB inh: inhibitors of the PMA/ionomycin-induced NF-kB reporter in 697 B cells. 697 B-cell NF-kB luciferase reporter, 16 h. inhibition, % at 4 µM. hit rate 0.33% among 330,000. AID 435022; in the data active = inhibition above about 35%
Jurkat NFkB conf: lowers PMA/ionomycin-induced NF-kB signal in Jurkat cells; shares compounds with Jurkat NFkB inh; Jurkat NF-kB luciferase, 16 h; inhibition, % at 4 µM; hit rate 27% among 2,700; AID 435020;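 active = inhibition reaching about 45% at 4 µM in either replicate, limit read from the data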;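 note: plate controls were PMA/ionomycin stimulated DMSO wells for no effect and unstimulated DMSO wells for full effect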
* marks the source's active call; other numbers are inactive results; . = not tested or not shown. Hits are enriched below; roughly 4.5% of the tested compounds scored in any of these assays.

SMILES | Beta apoptosis | Jurkat NFkB inh | Mdm2 MdmX PPI | Gli-Sufu antag | CSC inhib | 697 NFkB inh | Jurkat NFkB conf
O=C(c1ccc(Cl)c([N+](=O)[O-])c1)N1CCN(c2ccccn2)CC1 | 1.9 | -6.0 | 4.6 | 1.5 | -9.0 | 14.1 | .
COC(=O)c1[nH]c2c(c1C)C(=O)CC(c1ccc(OC)cc1)C2 (centres undefined) | -2.4 | 9.2 | 16.2 | 10.4 | -10.5 | -3.0 | .
O=[N+]([O-])c1ccccc1Nc1cccc(F)c1 | . | . | . | -0.4 | . | . | .
O=C(COc1ccccc1)Nc1cccc(-c2nc3cc4ccccc4cc3[nH]2)c1 | 33.5 | -231.3 | -146.0 | -84.2 | 88.2* | -154.6 | -119.5
O=C(Nc1ccc2c(c1)OCO2)C(=O)c1c[nH]c2ccccc12 | -1.5 | -118.6 | -115.0 | -177.0 | -10.8 | -173.7 | .
O=C(NC(O)C(=O)c1ccccc1)c1ccccn1 (centres undefined) | -1.5 | 7.0 | 17.2 | -4.8 | . | 4.8 | .
CCN(CC)S(=O)(=O)c1ccc(NC(=O)c2ccc(CN3CCOCC3)cc2)cc1 | 3.0 | 58.2* | 10.1 | 9.5 | -2.1 | 5.4 | 57.7*
NC(=O)c1cc([N+](=O)[O-])c(Cl)cc1NCc1ccccn1 | 1.5 | -6.0 | 4.7 | 5.7 | 1.2 | -37.4 | .
CC[C@@H]1[C@H]2CCCC(=O)N3CC[C@@H](C[C@@H]1Nc1ccccc1)[C@@H]23 | 2.4 | 3.7 | -14.9 | -2.3 | -2.8 | 14.8 | .
COc1cccc(-n2cn[nH]c2=S)c1 | 0.4 | 9.7 | 3.3 | -0.1 | -4.1 | 14.2 | .
CN(C)c1ccc(C(C[N+](=O)[O-])c2c(N)n(C)c(=O)n(C)c2=O)c(F)c1C#N (centres undefined) | . | 19.3 | 47.7 | -3.2 | . | 14.9 | .
O=C1/C(=C/c2cccc(F)c2)Oc2cc(O)ccc21 | -3.1 | -6.8 | 8.4 | -3.4 | 6.3 | -15.9 | .
Cc1ccc2nc(-c3ccc(NC(=O)Cc4cccs4)cc3)[nH]c2c1 | 32.9 | -169.6 | -28.4 | 13.1 | 17.9 | -115.5 | -118.8
CN1CCN(c2ccc(-c3cccc(NC(=O)COc4ccccc4)c3)nn2)CC1 | -0.5 | -174.8 | -21.9 | -45.1 | . | -132.5 | -72.8
O=C(COC(=O)c1ccc(OC(F)F)cc1)NCc1cccs1 | -5.6 | -7.5 | 0.0 | 4.1 | 10.1 | 1.7 | .
COc1ccccc1C1/C(=C(\O)c2ccc3c(c2)OCCO3)C(=O)C(=O)N1CCCn1ccnc1 (centres undefined) | -3.3 | -8.7 | 2.2 | -5.7 | -4.1 | -3.5 | .
O=C(CNc1cccc2ccccc12)N/N=C/c1ccc[nH]1 | 7.4 | 59.3* | -11.0 | 25.5 | 35.4 | 8.5 | -3.2
[O-][n+]1onc2c1CCc1c-2nn(-c2ccccc2Cl)[n+]1[O-] | 96.1* | 58.9* | 43.4 | 1.8 | 0.4 | -12.3 | 12.0
Cc1ccc2nc(-c3ccc(NC(=O)C4CCCO4)cc3)[nH]c2c1 (centres undefined) | 11.0 | -177.2 | -122.0 | -56.7 | -5.4 | -147.0 | -76.2
Cc1ccc(-n2ncc3c2CCCC3NC(=O)CCCN2CCCC2=O)cc1C (centres undefined) | -3.2 | -7.9 | 2.6 | 5.1 | -19.5 | 0.5 | .
S=c1[nH]nc(CSCCOc2ccccc2)o1 | -3.1 | 3.9 | -1.8 | 8.2 | -7.9 | -9.1 | .
Cc1ccc(S(=O)(=O)NCc2ccc(C(=O)N3CCN(c4ccc([N+](=O)[O-])cc4)CC3)cc2)cc1 | 34.9 | 58.7* | 24.7 | 26.3 | -1.6 | 0.5 | 53.3*
Cc1noc(C)c1COc1cccc(C(=O)Nc2ccc(Br)cc2F)c1 | 6.5 | 61.3* | 41.1 | -17.1 | 43.0 | -47.5 | 34.6
O=C(NCc1ccccc1)C(=O)NCC1OCCCN1S(=O)(=O)c1cccs1 (centres undefined) | -6.6 | 8.6 | -1.1 | -8.6 | 0.6 | -3.7 | .
CCCC1SCC(C)(C)NC1=O (centres undefined) | . | . | . | -2.1 | . | . | .
SMILES | Beta apoptosis | Jurkat NFkB inh | Mdm2 MdmX PPI | Gli-Sufu antag | CSC inhib | 697 NFkB inh | Jurkat NFkB conf
C=CCn1c(SCc2cc(C(C)=O)ccc2OCC)nc2ccccc2c1=O | 5.8 | 58.2* | 35.5 | 14.1 | 64.0 | 6.9 | 35.5
CCOc1ccc(NC(=O)CN(C)C(=O)c2cn(-c3ccc(F)cc3)nc2-c2cccc(OC)c2)cc1OCC | 5.8 | 2.7 | 23.9 | 21.0 | -13.0 | -3.1 | .
COc1ccccc1OCC(=O)Nc1cc(S(=O)(=O)N2CCOCC2)ccc1N1CCCCC1 | 12.6 | 5.9 | 5.4 | 6.6 | 0.6 | -19.0 | .
Cc1ccccc1OCCCC(=O)Nc1nccs1 | 0.8 | -2.3 | -20.4 | 2.4 | 2.5 | -3.7 | .
COc1cccc(-c2cc(C(=O)Nc3cc(C)n(Cc4ccc(Cl)cc4)n3)no2)c1 | 3.3 | 61.0* | 31.4 | -2.6 | 53.1 | 28.2 | 41.9
CN(C)c1cc[n+](CC(=O)Nc2ccc(Oc3ccccc3)cc2)cc1 | 90.8* | 85.0* | 45.0 | 23.2 | -4.9 | -13.8 | 36.0
CCOC(=O)c1ccc(CN2Cc3ccccc3C2=O)cc1 | 5.4 | 1.4 | -3.8 | 1.2 | -10.1 | -3.2 | .
O=C(CCN1C(=O)/C(=C\c2ccccc2)SC1=S)Nc1ccc(C(=O)O)cc1 | -3.2 | -15.7 | 2.7 | 12.2 | 9.1 | -0.1 | .
Cc1ccc(Oc2ccc(OCC(=O)Nc3ccncc3)cc2)cc1 | -2.7 | 65.4* | 28.5 | . | 36.4 | 23.1 | 77.4*
COc1ccc(Cn2c(O)c(C=Nc3ccccc3C(=O)O)c3ccccc3c2=O)cc1 | -1.2 | 5.0 | 9.0 | 1.1 | 21.3 | 23.5 | .
CCN1C(=O)[C@H]2[C@H]3CN=C(SCc4ccccc4)N3[C@@](C)(C(=O)OC)[C@H]2C1=O | . | . | -4.5 | -0.9 | . | 0.1 | .
O=C(CCN1C(=O)/C(=C/c2ccc(Cl)cc2)SC1=S)Nc1cccc(C(=O)O)c1 | -0.4 | 23.2 | 11.3 | 3.8 | 7.9 | 13.4 | .
Cc1ccc(Nc2nc(-c3ccc(O)c(O)c3)cs2)nc1 | . | 53.2* | 16.5 | 64.2* | . | -33.7 | -0.7
Cc1c(C(=O)OCC2CCCO2)[nH]c2c1C(=O)CC(c1ccco1)C2 (centres undefined) | 2.7 | 54.5* | 38.5 | 8.7 | 2.9 | -11.6 | -2.8
Cc1nc(N2CCC(C)CC2)c2c(C)c(C(=O)Nc3cccc(C(F)(F)F)c3)sc2n1 | 2.9 | 11.3 | 19.4 | 13.7 | 27.8 | -22.7 | .
CN1CCN(C(=O)c2ccccc2N(Cc2ccccc2)S(C)(=O)=O)CC1 | 1.1 | -1.7 | 14.7 | -10.8 | -12.2 | 1.1 | .
O=C(Nc1ccc(N2CCOCC2)cc1)c1ccncc1 | -0.6 | -9.1 | 7.7 | 21.0 | -2.3 | -28.3 | .
CC(=O)Nc1cccc(NC(=O)CSc2n[nH]c(-c3ccccc3)n2)c1 | -4.8 | -3.9 | -13.3 | -1.9 | -11.3 | 9.5 | .
Cc1cccc(N2CCCC2=Nc2ccc(Br)cc2C#N)c1 | -0.6 | 62.0* | 19.6 | 2.3 | 18.0 | 6.0 | 8.9
CN(C)CCCN(C(=O)c1ccc(S(=O)(=O)N2CCCCCC2)cc1)c1nc2c(F)cc(F)cc2s1 | . | 1.1 | 16.5 | 26.0 | -22.0 | 1.0 | .
Cc1ccc(C(=O)OCC(=O)c2ccccc2)cc1 | -1.4 | -168.6 | -65.3 | -123.4 | 11.1 | -119.5 | -62.7
O=C(Nc1ccc(NC(=O)C23CC4CC(CC(C4)C2)C3)cn1)c1ccco1 | -2.7 | -151.1 | -57.9 | -122.3 | 10.5 | -101.0 | -65.8
O=C(CN1C(=O)CCC1=O)Nc1nc(-c2nc3ccccc3s2)cs1 | . | -69.0 | -94.3 | -43.3 | -8.3 | -12.4 | .
